Out of some 40,000 compounds screened, about 1,400 (3.5%) were called active.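 The calls were made as follows: active = any of four per-well response measures lying three or more SD from its plate-wide compound average, in either direction; inactive = the rest, inconclusive results apart.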 What follows is part of a selection rich in actives, with near analogues and random picks from the rest.

Sequence of Voltage-dependent calcium channel gamma-2 subunit (Mus musculus) + Glutamate receptor 2 (Rattus norvegicus) (O88602 whole entry, looked up): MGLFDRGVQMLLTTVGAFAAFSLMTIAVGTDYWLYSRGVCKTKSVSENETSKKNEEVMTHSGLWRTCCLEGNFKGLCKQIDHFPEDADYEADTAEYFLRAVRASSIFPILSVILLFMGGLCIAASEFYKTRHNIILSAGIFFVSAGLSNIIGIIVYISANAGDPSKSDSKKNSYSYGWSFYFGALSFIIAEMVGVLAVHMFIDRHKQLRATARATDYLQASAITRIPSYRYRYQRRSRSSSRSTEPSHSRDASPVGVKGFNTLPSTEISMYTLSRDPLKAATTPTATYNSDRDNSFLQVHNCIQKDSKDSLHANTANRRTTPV
Sequence of Voltage-dependent calcium channel gamma-2 subunit (Mus musculus) + Glutamate receptor 2 (Rattus norvegicus) (P19491 whole entry, looked up): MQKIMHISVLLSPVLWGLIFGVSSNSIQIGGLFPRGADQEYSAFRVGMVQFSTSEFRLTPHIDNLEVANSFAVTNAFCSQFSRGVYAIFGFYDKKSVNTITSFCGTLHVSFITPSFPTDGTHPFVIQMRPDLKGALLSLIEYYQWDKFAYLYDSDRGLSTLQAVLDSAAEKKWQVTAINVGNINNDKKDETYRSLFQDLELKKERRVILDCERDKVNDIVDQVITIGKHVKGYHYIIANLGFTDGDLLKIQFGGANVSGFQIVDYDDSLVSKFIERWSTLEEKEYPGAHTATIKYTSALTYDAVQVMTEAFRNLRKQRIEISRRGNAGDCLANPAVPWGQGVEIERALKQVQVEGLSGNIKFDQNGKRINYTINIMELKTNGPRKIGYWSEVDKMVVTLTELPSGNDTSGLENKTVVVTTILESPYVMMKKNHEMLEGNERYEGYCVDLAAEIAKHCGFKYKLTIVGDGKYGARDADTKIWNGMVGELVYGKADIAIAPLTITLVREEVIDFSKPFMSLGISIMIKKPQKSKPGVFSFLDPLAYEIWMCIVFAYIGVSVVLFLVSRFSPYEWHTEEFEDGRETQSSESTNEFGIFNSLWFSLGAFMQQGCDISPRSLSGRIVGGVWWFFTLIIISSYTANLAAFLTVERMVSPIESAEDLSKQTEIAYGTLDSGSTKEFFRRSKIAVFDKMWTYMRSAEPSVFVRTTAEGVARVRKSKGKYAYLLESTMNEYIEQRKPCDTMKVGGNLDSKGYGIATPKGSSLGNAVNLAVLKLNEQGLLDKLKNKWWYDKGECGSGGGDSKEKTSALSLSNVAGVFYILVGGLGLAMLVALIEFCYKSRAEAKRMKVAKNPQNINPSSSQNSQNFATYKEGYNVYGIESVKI

This experiment addresses Voltage-dependent calcium channel gamma-2 subunit (Mus musculus) + Glutamate receptor 2 (Rattus norvegicus) (UniProt O88602+P19491). The experiment can be described thus: AMPAR-TARP gamma-2 complex positive or negative modulation – cell-based, membrane potential dye, primary screen (AID 1259245). Particulars: HEK293 GluA2+stargazin, membrane potential dye (FDSS), glutamate EC50, at 30 µM, hits were called plate by plate, in both directions; compound max-min signal: compound-alone response (agonism); glutamate slope, % of max: measured here: glutamate response slope, % max.
With `CC(C)c1cc(=O)n(CC(=O)Nc2ccc(S(=O)(=O)Nc3nccs3)cc2)cn1`, the compound max-min signal worked out at 0.0931; the glutamate response, % of max was 41.9% (inactive); the glutamate slope, % of max is 61.5%.

For the compound `Cc1cccc(Nc2ccc(N3CCN(S(=O)(=O)c4cccs4)CC3)nn2)n1`, the compound max-min signal was 0.445; the glutamate response, % of max was 13.5% (active); the glutamate slope, % of max worked out at 21.9%.

On to `Cc1ccc(C(=O)Nc2cccc(N3CCCC3=O)c2)cc1[N+](=O)[O-]`, for which the compound max-min signal was determined as 0.195; the glutamate response, % of max was 33.5% (active); the glutamate slope, % of max is 54.6%.

In the case of `CCCC(CCC)C(=O)Nc1cc(C)nn1-c1nc2c(cnn2-c2cccc(Cl)c2)c(=O)[nH]1`, the compound max-min signal turned out to be 0.134; the glutamate response, % of max is 34% (inactive); the glutamate slope, % of max came to 47.5%.

Turning to `CCCc1ccc(C(=O)NCC(C)(O)COC)cc1` (stereo unspecified), the compound max-min signal stood at 0.117; the glutamate response, % of max is 37.6% (inactive); the glutamate slope, % of max worked out at 59.3%.

For `NS(=O)(=O)c1ccc(CNC(=O)Cc2csc(Nc3cccc(Cl)c3)n2)cc1`, the compound max-min signal was 0.171; the glutamate response, % of max is 32.8% (inactive); the glutamate slope, % of max was determined as 56.3%.

Regarding `Cn1nc(NC(=O)/C=C\c2ccc3c(c2)OCO3)c2c1NC(=O)CC2c1ccco1` (stereo unspecified), the compound max-min signal was 0.119; the glutamate response, % of max is 38.8% (inactive); the glutamate slope, % of max was found to be 66.5%.

On to `Cn1cnc2cc(OC(=O)c3ccc(=O)[nH]n3)ccc21`, for which the compound max-min signal was found to be 0.276; the glutamate response, % of max was 33% (active); the glutamate slope, % of max was found to be 52.5%.

In the case of `COc1ccccc1NC(=O)Cn1cc(-c2nnc(-c3ccco3)o2)c2ccccc21`, the compound max-min signal was found to be 0.137; the glutamate response, % of max was 42.8% (inactive); the glutamate slope, % of max is 63.9%.

`COc1nn(C)cc1C(=O)NCCN1CCN(S(C)(=O)=O)CC1`: the compound max-min signal was found to be 0.0954; the glutamate response, % of max was 49.7% (inactive); the glutamate slope, % of max came out at 63.9%.

Regarding `O=S(=O)(NCC1(c2cccs2)CC1)c1ccc(OC(F)(F)F)cc1`, the compound max-min signal was 0.153; the glutamate response, % of max is 0.436% (active); the glutamate slope, % of max is 9.92%.

As for `O=C(CCCc1ccccc1)N1CCN(c2ccc3nnc(-c4ccco4)n3n2)CC1`, the compound max-min signal was determined as 0.203; the glutamate response, % of max is 48.1% (inactive); the glutamate slope, % of max is 68.2%.

In the case of `O=C(Nn1cnc2c(cnn2-c2cccc(Cl)c2)c1=O)c1ccc(-c2ccccc2)cc1`, the compound max-min signal came to 0.0867; the glutamate response, % of max is 36% (inactive); the glutamate slope, % of max is 64%.

As to `COc1ccc(-c2ccc(N3CCN(C(=O)c4ccc(=O)[nH]n4)CC3)nn2)cc1`, the compound max-min signal came out at 0.0223; the glutamate response, % of max is 13.3% (inactive); the glutamate slope, % of max was 24.1%.

Take `COc1cn(CC(=O)Nc2ccc(NC(C)=O)cc2)c(CSc2ncccn2)cc1=O`: the compound max-min signal stood at 0.0519; the glutamate response, % of max was 26.3% (inactive); the glutamate slope, % of max turned out to be 40.3%.

As to `Cc1nn(C2CCS(=O)(=O)C2)c2nc(-c3ccccc3)cc(C(=O)Nc3ccc(F)cc3F)c12` (stereo unspecified), the compound max-min signal stood at 0.0886; the glutamate response, % of max was 43% (inactive); the glutamate slope, % of max came to 54.9%.

Take `COc1cccc(CNC(=O)CSc2ccc(NC(=O)c3cccc(F)c3)nn2)c1`: the compound max-min signal turned out to be 0.0911; the glutamate response, % of max was 24.2% (inactive); the glutamate slope, % of max turned out to be 47.4%.

Consider `COc1ccc(OC)c2sc(N(CCN3CCOCC3)C(=O)c3cccc(F)c3)nc12`, for which the compound max-min signal turned out to be 0.177; the glutamate response, % of max was 47.1% (inactive); the glutamate slope, % of max stood at 60.4%.

For `CC(C)c1ccc(NC(=O)C(=O)NCCN2CCN(c3ccc(Cl)cc3)CC2)cc1`, the compound max-min signal is 0.121; the glutamate response, % of max was 29.8% (inactive); the glutamate slope, % of max came out at 55.1%.

`CN(C)S(=O)(=O)c1ccc(C(=O)Nc2ccc3c(c2)N(C(=O)c2ccco2)CC3)cc1`: the compound max-min signal came to 0.176; the glutamate response, % of max was 45.9% (inactive); the glutamate slope, % of max is 62.8%.

`O=C(c1ccno1)N1CCN(c2nc3ccc([N+](=O)[O-])cc3s2)CC1`: the compound max-min signal turned out to be 0.188; the glutamate response, % of max is 27.8% (active); the glutamate slope, % of max came to 50.2%.

Consider `CCOC(=O)c1ccc(NC(=O)c2cccnc2)cc1`, for which the compound max-min signal came to 0.0638; the glutamate response, % of max was 27.5% (inactive); the glutamate slope, % of max came to 53.7%.

On to `COc1ccc2nc(N(CCN3CCOCC3)C(=O)c3ccccc3S(C)(=O)=O)sc2c1`, for which the compound max-min signal turned out to be 0.0288; the glutamate response, % of max is 22.5% (inactive); the glutamate slope, % of max worked out at 42.4%.

Regarding `COc1cc(C(=O)Nc2nnc(-c3ccc(SC)cc3)o2)cc(OC)c1OC`, the compound max-min signal turned out to be 0.0956; the glutamate response, % of max was 30.8% (inactive); the glutamate slope, % of max amounted to 51.3%.

With `O=C(Nc1ccc(N2CCCS2(=O)=O)cc1)c1ccc([N+](=O)[O-])cc1`, the compound max-min signal came out at 0.0338; the glutamate response, % of max is 28.1% (inactive); the glutamate slope, % of max turned out to be 51.8%.

For the compound `CCOc1ccc(Nc2cc(C)nc3c4c(C)cc(C)nc4nn23)cc1`, the compound max-min signal was 0.205; the glutamate response, % of max is 36.4% (inactive); the glutamate slope, % of max was 58.7%.

For `CCS(=O)(=O)N1CCCc2cc(NS(=O)(=O)c3cc(C)c(OC)c(C)c3)ccc21`, the compound max-min signal worked out at 0.0675; the glutamate response, % of max was 32.7% (active); the glutamate slope, % of max worked out at 46.4%.

For the compound `CCC(C(=O)Nc1cc(C)nn1-c1nc2c(cnn2-c2ccccc2)c(=O)[nH]1)c1ccccc1` (stereo unspecified), the compound max-min signal was found to be 0.102; the glutamate response, % of max is 34.9% (inactive); the glutamate slope, % of max was 55.6%.

For the compound `O=C(NCc1ccc(Cl)cc1)C(=O)NCc1c(F)cccc1F`, the compound max-min signal was determined as 0.122; the glutamate response, % of max is 54.4% (inactive); the glutamate slope, % of max worked out at 66.8%.

As to `CSc1ccccc1C(=O)NCC(C)(O)C1CC1` (stereo unspecified), the compound max-min signal came to 0.0943; the glutamate response, % of max is 38.3% (inactive); the glutamate slope, % of max was determined as 57.1%.

Turning to `COC(=O)c1c(NC(=O)CC2NCCNC2=O)sc(C)c1C` (stereo unspecified), the compound max-min signal was found to be 0.0942; the glutamate response, % of max is 53% (active); the glutamate slope, % of max turned out to be 55.8%.

For the compound `COc1ccc(S(=O)(=O)NCC(O)c2cccn2C)c(C)c1` (stereo unspecified), the compound max-min signal was 0.107; the glutamate response, % of max was 43.5% (inactive); the glutamate slope, % of max is 60.7%.

With `COc1ccc(C(=O)Cn2nc(-c3ccco3)c3sc(N4CCOCC4)nc3c2=O)cc1OC`, the compound max-min signal worked out at 0.102; the glutamate response, % of max was 27.5% (inactive); the glutamate slope, % of max is 57%.

As for `COC(=O)c1ccc2c(=O)n(Cc3ccc(C(=O)N4CCCCCC4)cc3)c(=S)[nH]c2c1`, the compound max-min signal came to 0.108; the glutamate response, % of max is 50.5% (inactive); the glutamate slope, % of max was 81%.

Regarding `CC(=O)Nc1cccc(NC(=O)C(=O)NCC2CCN(Cc3ccco3)CC2)c1`, the compound max-min signal turned out to be 0.0762; the glutamate response, % of max is 50.2% (inactive); the glutamate slope, % of max turned out to be 68.9%.

Take `Cc1ccc(-c2nc3c(C)cc(C)cc3c(=O)o2)cc1`: the compound max-min signal was 0.127; the glutamate response, % of max is 23.3% (inactive); the glutamate slope, % of max stood at 45.9%.

For `COc1ccc2c(c1)c(/C=C1\Oc3cc(O)cc(C)c3C1=O)cn2C`, the compound max-min signal came to 0.239; the glutamate response, % of max is 23.6% (active); the glutamate slope, % of max came out at 43.9%.

On to `CCOC(=O)N1CCc2c(sc(NC(=O)c3ccccc3Cl)c2-c2nc3ccccc3s2)C1`, for which the compound max-min signal came out at 0.11; the glutamate response, % of max was 43.3% (inactive); the glutamate slope, % of max stood at 61.3%.

Turning to `COc1cc(NC(=O)CSC2=NC3(CCCC3)N=C2c2ccccc2)cc(OC)c1`, the compound max-min signal was 0.0812; the glutamate response, % of max was 57.8% (active); the glutamate slope, % of max worked out at 80.4%.

With `C=CCOC(=O)COc1ccc2c(c1)O/C(=C\c1cc(OC)ccc1OC)C2=O`, the compound max-min signal is 0.106; the glutamate response, % of max is 58.4% (inactive); the glutamate slope, % of max worked out at 60.4%.

Consider `CCOc1ccc2nc(N(Cc3ccncc3)C(=O)/C=C/c3cccs3)sc2c1`, for which the compound max-min signal turned out to be 0.107; the glutamate response, % of max was 21.1% (inactive); the glutamate slope, % of max was 47.3%.

For `O=C(Nc1ccc(S(=O)(=O)Nc2nccs2)cc1)c1csc(-c2cnccn2)n1`, the compound max-min signal came to 0.274; the glutamate response, % of max is 48.2% (active); the glutamate slope, % of max is 85.9%.

Consider `COc1ccc(SCCC(=O)N2CCN(c3nc4ccc(F)cc4s3)CC2)cc1`, for which the compound max-min signal was 0.0995; the glutamate response, % of max is 50.5% (inactive); the glutamate slope, % of max turned out to be 60.6%.

As to `COc1cccc(NC(=O)c2ccc(=O)n(Cc3cccc(C(F)(F)F)c3)c2)c1`, the compound max-min signal turned out to be 0.0915; the glutamate response, % of max was 23.5% (inactive); the glutamate slope, % of max is 41.6%.

With `Cc1cc(S(=O)(=O)NCCn2nc(-c3ccc(F)cc3)ccc2=O)ccc1F`, the compound max-min signal is 0.0676; the glutamate response, % of max was 28.5% (inactive); the glutamate slope, % of max came out at 55.6%.

Turning to `Cc1cc(C)c2c(n1)sc1c(=O)n(CC(=O)Nc3ccc(F)cc3F)cnc12`, the compound max-min signal is 0.126; the glutamate response, % of max was 45.2% (inactive); the glutamate slope, % of max came to 70.3%.

As to `COc1cc2nc(NC(=O)c3cc(C)no3)sc2cc1OC`, the compound max-min signal worked out at 0.204; the glutamate response, % of max was 26.9% (inactive); the glutamate slope, % of max was determined as 48.6%.

The record behind these values is PubChem BioAssay AID1259245 (Vanderbilt High Throughput Screening Facility, 2017).
